Source: PubChem BioAssay
D1 PAM = Potentiators of Human D1 Dopamine Receptor: qHTS. D(1A) dopamine receptor (Homo sapiens), P21728. HEK293 TREx D1 cells, calcium flux, dopamine EC20 potentiation. potentiation, % at 10 µM. 360,000 tested, 0.036% active. AID 504651, 2011; in the data active = potentiation above about 30%; also: 0% is about no effect
Target sequence (P21728 whole entry, looked up): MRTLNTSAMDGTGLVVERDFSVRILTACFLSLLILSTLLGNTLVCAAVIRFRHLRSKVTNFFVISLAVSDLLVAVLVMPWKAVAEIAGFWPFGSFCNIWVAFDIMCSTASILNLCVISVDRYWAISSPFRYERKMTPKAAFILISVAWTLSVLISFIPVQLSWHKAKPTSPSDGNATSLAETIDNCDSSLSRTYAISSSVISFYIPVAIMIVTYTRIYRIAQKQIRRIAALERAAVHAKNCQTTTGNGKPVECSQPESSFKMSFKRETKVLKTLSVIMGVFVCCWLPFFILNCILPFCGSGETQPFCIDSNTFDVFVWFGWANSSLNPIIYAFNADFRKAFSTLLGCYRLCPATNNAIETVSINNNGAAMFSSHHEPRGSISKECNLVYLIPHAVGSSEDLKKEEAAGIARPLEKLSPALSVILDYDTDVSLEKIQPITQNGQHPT
D1 ag = Allosteric Agonists of the Human D1 Dopamine Receptor: qHTS | D(1A) dopamine receptor (Homo sapiens), P21728 | HEK293 T-REx D1 cells, calcium flux, agonist mode | activation, % at 2 µM | 360,000 tested, 1% active | AID 504660, 2011; in the data active = activation above about 30%; also: 0% is about no effect
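Tetracycline-induced HEK293 TREx D1 cells, force-coupled to calcium signalling, were dye-loaded with a no-wash calcium kit. Compound was pin-added after a 10 s baseline. Fluorescence was read kinetically at 1 cycle/s for 180 s, with calcium rises flagged as agonism.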
D3 ag = qHTS of D3 Dopamine Receptor Agonist: qHTS; D(3) dopamine receptor (Homo sapiens), P35462; D3R DiscoveRx beta-arrestin cells, luminescence, 90 min; max activation, %; 410,000 tested, 0.58% active; AID 652048, 2013; in the data active = max activation above about 30%; also: 0% is about no effect
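Agonist mode: compounds and dopamine controls were applied to plated cells for 90 min at 37 degrees C after an overnight attachment at 1500 cells/well. Luminescent read-out followed 30 - 60 minutes at room temperature with DiscoveRx detection reagent.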
D1 antagonist = Antagonist of Human D 1 Dopamine Receptor: qHTS | HEK293 TREx D1 cells, calcium flux, dopamine EC80; active compounds read low | activity change, negative = inhibition, % at 10 µM | 360,000 tested, 3.2% active | AID 504652, 2011; in the data active = activity change below about -30%; also: % is scaled to controls: 0 for no effect and ±100 for the full control effect
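Calcium flux readout: force-coupled, inducible Hek293 Trex D1 line, cells induced overnight at 30 C with tetracycline, dye-loaded 30–90 min at RT. Antagonism scored against EC80 dopamine challenge given 180 s after compound.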
DRD3 antagonist = qHTS of D3 Dopamine Receptor Antagonist: qHTS; D3R cells, DiscoveRx beta-arrestin luminescence, antagonist mode; active compounds read low; max response, negative = inhibition, %; 360,000 tested, 2.5% active; in the data active = max response below about -50%; also: % is scaled to controls: 0 for no effect and ±100 for the full control effect
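Cells expressing the human receptor were seeded at 1500 cells/well, incubated overnight at 37 degrees C in 5% CO2, then exposed to library compounds with dopamine controls for 90 minutes at 37 degrees C before luminescent detection.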
Starred values were filed as active, the others as inactive. Most compounds without a hit are left out; they make up all but 6% or so of the library.

What do the screens show for `Cc1ccc(Nc2nnc(-c3cc4c(ccc5ccccc54)oc3=O)s2)cc1`?
D1 PAM: -1; D1 ag: 24; D3 ag: 0; D1 antagonist: 6

What do the screens show for `O=C(NCCc1ccccc1)C1CCCN(c2ncnc3c2nc2n3CCCCC2)C1` (stereo unspecified)?
D1 PAM: -5; D1 ag: 1; D3 ag: -1; D1 antagonist: 2; DRD3 antagonist: 7

Results for CCN(CC)c1ccc(N=Cc2ccc(N(CC)CC)cc2O)cc1 ?
D1 PAM: -5; D1 ag: 0; D3 ag: -8; D1 antagonist: -8; DRD3 antagonist: -19

Results for COc1ccc(NC(C)=O)cc1S(=O)(=O)NCCc1ccccn1 ?
D1 PAM: 10; D1 ag: 1; D3 ag: -2; D1 antagonist: 1; DRD3 antagonist: -1

How did Cc1ccc(C)c(N2CCN(CCCNC(=O)Cn3cc4c(n3)CCCCC4)CC2)c1 do in these assays?
D1 PAM: -5; D1 ag: 33*; D3 ag: -13; D1 antagonist: -12; DRD3 antagonist: -96*

What do the screens show for `CC(Oc1ccccc1)C(=O)N=Nc1c(O)[nH]c2ccc(Br)cc12` (stereo unspecified)?
D1 PAM: -5; D1 ag: 0; D3 ag: -3; D1 antagonist: -36*; DRD3 antagonist: 0

What do the screens show for `C/C(=N/NC(=O)c1ccc(Cl)s1)c1cccnc1`?
D1 PAM: -11; D1 ag: 7; D3 ag: -5; D1 antagonist: -48*; DRD3 antagonist: -14

What do the screens show for `COc1cc(OC)c(OC)cc1/C=C/c1nc2cc3ccccc3cc2c(=O)n1-c1ccc(Cl)cc1`?
D1 PAM: -3; D1 ag: 23; D3 ag: -1; D1 antagonist: -2

Results for CC1(C(=O)NCc2ccc(Cl)cc2)CCN1C(=O)Cc1cccs1 (stereo unspecified) ?
D3 ag: -5; DRD3 antagonist: -8

Results for COc1ccc(C)cc1NC(=O)Nc1cccc(-c2noc(C)n2)c1 ?
D1 PAM: -2; D1 ag: 0; D3 ag: -15; D1 antagonist: -14

How did COc1ccccc1N1CCN(c2ncnc3c2cnn3C)CC1 do in these assays?
D1 PAM: 1; D1 ag: -1; D3 ag: 1; D1 antagonist: 11

What do the screens show for `Cc1ccc(CNC(=O)CN2C(=O)COc3ccccc32)cc1`?
D1 PAM: 4; D1 ag: 4; D3 ag: -5; D1 antagonist: 18

What do the screens show for `CCOc1ccccc1-n1nnc(-c2nsc(NC(=O)c3ccc(C)cc3)n2)c1C`?
D1 PAM: -2; D1 ag: 4; D3 ag: -13; D1 antagonist: 10

How did CC1CCCC(NC(=O)COC(=O)/C=C/c2ccco2)C1C (stereo unspecified) do in these assays?
D1 PAM: 0; D1 ag: -1; D3 ag: -3; D1 antagonist: 5; DRD3 antagonist: 3

How did CN(C)CCCNS(=O)(=O)c1ccc(Oc2ncc(C(F)(F)F)cc2Cl)cc1 do in these assays?
D1 PAM: -7; D1 ag: 61*; D3 ag: -2; D1 antagonist: -17; DRD3 antagonist: -17

Results for CCCCOC(=O)c1ccc(NC(=O)COC(=O)C2CSC3(C)CCC(=O)N23)cc1 (stereo unspecified) ?
D1 PAM: -7; D1 ag: 22; D3 ag: -12; D1 antagonist: -46*; DRD3 antagonist: 3

How did O=C(Cc1ccc(S(=O)(=O)N2CCOCC2)s1)N1CCN(c2cccc(C(F)(F)F)c2)CC1 do in these assays?
D1 PAM: -6; D1 ag: 14; D3 ag: 14; D1 antagonist: -32*; DRD3 antagonist: 18

What do the screens show for `C1=C(CCNc2nnnn2-c2ccccc2)CCCC1`?
D1 PAM: -1; D1 ag: 3; D3 ag: -8; D1 antagonist: -8; DRD3 antagonist: -61*

How did Cn1ccc2c(-c3ccc(C(=O)O)cc3)cc3c(c21)C1CCC3O1 (stereo unspecified) do in these assays?
D3 ag: 8; DRD3 antagonist: 0

Results for C=C(C)CC1Nc2ccccc2NC1CC(=C)C (stereo unspecified) ?
D1 PAM: 1; D1 ag: 5; D3 ag: -2; D1 antagonist: -62*; DRD3 antagonist: -5

How did CCOc1ccc(NC(=O)CCc2c(C)nc3c(-c4ccccc4)c(C)nn3c2C)cc1 do in these assays?
D1 PAM: -5; D1 ag: 2; D3 ag: 0; D1 antagonist: -11

What do the screens show for `O=C(C[C@@H]1C/C=C\C[C@H](NC(=O)OCC2c3ccccc3-c3ccccc32)C(=O)O[C@H](c2ccccc2)CNC1=O)NCCO`?
D3 ag: -9; DRD3 antagonist: 0

Results for O=C(Nc1csc([N+](=O)[O-])c1)Nc1c(Cl)cccc1Cl ?
D1 PAM: -7; D1 ag: 9; D3 ag: -4; D1 antagonist: -45*; DRD3 antagonist: -15

How did CCc1ccc(NC(=O)C(CC)c2ccccc2)cc1 (stereo unspecified) do in these assays?
D1 PAM: 14; D1 ag: 41*; D3 ag: 2; D1 antagonist: 3; DRD3 antagonist: 13

Results for O=C1CCCc2ccccc2N1Cc1ccc(Cl)cc1 ?
D1 PAM: -9; D1 ag: 5; D3 ag: 6; D1 antagonist: -21; DRD3 antagonist: -13

How did Cc1cccc(N2C(S)=C(C#N)C(=O)NC2c2cccs2)c1 (stereo unspecified) do in these assays?
D1 PAM: -1; D1 ag: 3; D3 ag: -4; D1 antagonist: -3; DRD3 antagonist: -19

What do the screens show for `COc1ccccc1CNc1ccc(Br)cn1`?
D1 PAM: 6; D1 ag: 3; D3 ag: 33*; D1 antagonist: 3; DRD3 antagonist: 7

How did Cc1ccc(C)c(NC(=O)CSc2nnc(-c3ccncc3)n2N)c1 do in these assays?
D1 PAM: -3; D1 ag: 1; D3 ag: -3; D1 antagonist: 1; DRD3 antagonist: -70*

What do the screens show for `COc1cc(/C=C2\SC(=S)N(CC(=O)NC(C)(C)C)C2=O)cc(OC)c1OC`?
D1 PAM: -10; D1 ag: 11; D3 ag: -1; D1 antagonist: -61*; DRD3 antagonist: 2

How did CC1CCCCN1C(=O)CN1CCC(c2nc3ccc(Cl)cc3[nH]2)CC1 (stereo unspecified) do in these assays?
D1 PAM: -1; D1 ag: 2; D3 ag: 0; D1 antagonist: -7; DRD3 antagonist: -3

How did COc1cccc(Nc2nnc(-c3cc4ccc(O)cc4oc3=O)s2)c1 do in these assays?
D1 PAM: 7; D1 ag: 369*; D3 ag: 8; D1 antagonist: -28

Results for O=S(=O)(NCc1c(Cl)cccc1Oc1ccccc1)c1ccc(F)cc1 ?
D1 PAM: -4; D1 ag: 29; D3 ag: 0; D1 antagonist: -34*; DRD3 antagonist: 61
